Assay results as given in PubChem BioAssay (EPA / NIEHS).
“And” between values parts separate entries of the source, which are not always exact repeats. Equal values may be shown once. Some structures have more than one record in an assay (separate samples or runs), and their calls can disagree. The source made the active and inactive calls. Rule for the calls: active = hit-call score of the fitted dose curve at least 0.9, where 1 is the maximum; inactive = score below 0.9.

Experiments:
[1] = read-out: Plasminogen activator inhibitor-1 (PAI1), SERPINE1 (gene 5054); assay: BSK_MyoF_PAI1: BioMAP Diversity Plus: MyoF Assay for Plasminogen activator inhibitor-1 (PAI1) Biomarker Activity (AID 2284256); conditions: primary human lung fibroblasts
In short: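 In this multiplexed primary-cell system, fibroblasts from human lung received compound for 24 h before ELISA detection of PAI-1; overt toxicity was checked by SRB (0.1%, TCA-fixed, 560 nm) in parallel wells.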

[2] = read-out: Interleukin-8 (IL8), CXCL8 (gene 3576); assay: BSK_MyoF_IL8: BioMAP Diversity Plus: MyoF Assay for Interleukin-8 (IL8) Biomarker Activity (AID 2284261); conditions: primary human lung fibroblasts
In short: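 DMSO-normalised, upward-fitted IL-8 ELISA signal; human lung fibroblasts, 24 h chemical treatment.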

Decorin, DCN (gene 1634) = assay: BSK_MyoF_Decorin: BioMAP Diversity Plus: MyoF Assay for Decorin Biomarker Activity (AID 2284265); conditions: primary human lung fibroblasts
In short: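 In this multiplexed fibroblast system, secreted or surface decorin is detected by ELISA one day after dosing, with increases scored against the DMSO vehicle.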

[3] = BSK_MyoF_SRB: Viability Assessment in the BioMAP Diversity Plus: MyoF Assay (AID 2284267); conditions: primary human lung fibroblasts;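 note: total protein by SRB absorbance in parallel cultures as cytotoxicity measure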
In short: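 Lung fibroblast cultures, 24 h post-dose; fix 10% TCA, stain 0.1% SRB, read 560 nm. Signal = total protein as cytotoxicity measure; fitted relative to DMSO negative control.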

[4] = read-out: Matrix Metallopeptidase 1 (MMP1), MMP1 (gene 4312); assay: BSK_MyoF_MMP1: BioMAP Diversity Plus: MyoF Assay for Matrix Metallopeptidase 1 (MMP1) Biomarker Activity (AID 2284268); conditions: primary human lung fibroblasts
In short: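 Fibroblasts from human lung receive compound for 24 h before ELISA quantitation of MMP1. DMSO serves as baseline, and the endpoint is fitted for signal gain.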

[5] = read-out: TIMP metallopeptidase inhibitor 1 (TIMP1), TIMP1 (gene 7076); assay: BSK_MyoF_TIMP1: BioMAP Diversity Plus: MyoF Assay for TIMP metallopeptidase inhibitor 1 (TIMP1) Biomarker Activity (AID 2284269); conditions: primary human lung fibroblasts
In short: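 Primary human lung fibroblasts, MyoF multiplex system; chemical exposure 24 h; TIMP-1 by ELISA; positive fitting direction vs DMSO control.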

[6] = read-out: Interferon-inducible T-cell alpha chemoattractant (ITAC), CXCL11 (gene 6373); assay: BSK_hDFCGF_ITAC: BioMAP Diversity Plus: hDFCGF Assay for Interferon-inducible T-cell alpha chemoattractant (ITAC) Biomarker Activity (AID 2284251); conditions: primary human foreskin fibroblasts
In short: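 Measured by ELISA, the chemokine level serves as the endpoint in human skin fibroblast primary cultures 24 h after compound addition. Increases relative to DMSO-treated wells define activity.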

[7] = read-out: Plasminogen activator inhibitor-1 (PAI1), SERPINE1 (gene 5054); assay: BSK_KF3CT_PAI1: BioMAP Diversity Plus: KF3CT Assay for Plasminogen activator inhibitor-1 (PAI1) Biomarker Activity (AID 2284252); conditions: primary human keratinocytes with fibroblasts
In short: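 Keratinocyte + dermal fibroblast co-culture (human primary); 24 h post-dose; PAI-1 by ELISA; gain-of-signal fit vs DMSO control.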

[8] = read-out: Monocyte Chemoattractant Protein-1 (MCP1), CCL2 (gene 6347); assay: BSK_IMphg_MCP1: BioMAP Diversity Plus: IMphg Assay for Monocyte Chemoattractant Protein-1 (MCP1) Biomarker Activity (AID 2284253); conditions: primary human endothelial cells with macrophages
In short: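 ELISA readout of MCP-1 at 24 hours in IMphg co-cultures of venular endothelial cells and macrophages, normalised to DMSO; parallel cultures stained with sulforhodamine B for overt cytotoxicity.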

[9] = read-out: Interleukin-8 (IL8), CXCL8 (gene 3576); assay: BSK_KF3CT_IL8: BioMAP Diversity Plus: KF3CT Assay for Interleukin-8 (IL8) Biomarker Activity (AID 2284254); conditions: primary human keratinocytes with fibroblasts
In short: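 Using parallel SRB-stained cultures to flag overt toxicity, the study quantified IL-8 by ELISA in human keratinocyte–foreskin fibroblast co-cultures 24 h after dosing, with DMSO as negative control and baseline.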

[10] = read-out: Macrophage Inflammatory Protein-1 Alpha (MIP1a), CCL3 (gene 6348); assay: BSK_IMphg_MIP1a: BioMAP Diversity Plus: IMphg Assay for Macrophage Inflammatory Protein-1 Alpha (MIP1a) Biomarker Activity (AID 2284255); conditions: primary human endothelial cells with macrophages
In short: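 MIP-1a protein levels were quantified by ELISA after 24 h treatment of human endothelial cell–macrophage co-cultures, compared with DMSO. Parallel cultures were fixed with TCA and stained with 0.1% SRB to gauge overt cytotoxicity.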

CD69, CD69 (gene 969) = assay: BSK_IMphg_CD69: BioMAP Diversity Plus: IMphg Assay for CD69 Biomarker Activity (AID 2284257); conditions: primary human endothelial cells with macrophages
In short: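 Readout is ELISA for CD69 in primary human venular endothelial cell/macrophage co-culture, taken at 24 h post-dosing. SRB staining of parallel cultures gauged overt cytotoxicity; signal increase versus DMSO defined activity.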

[11] = read-out: Eotaxin 3, CCL26 (gene 10344); assay: BSK_BF4T_Eotaxin3: BioMAP Diversity Plus: BF4T Assay for Eotaxin 3 Biomarker Activity (AID 2284258); conditions: primary human bronchial epithelial cells with fibroblasts
In short: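 ELISA measurement of Eotaxin-3 after 24 h chemical exposure in a bronchial epithelial/dermal fibroblast co-culture, with DMSO as baseline. Parallel SRB staining (0.1% SRB after 10% TCA fixation, 560 nm) flagged overt cytotoxicity.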

[12] = read-out: Monocyte Chemoattractant Protein-1 (MCP1), CCL2 (gene 6347); assay: BSK_BF4T_MCP1: BioMAP Diversity Plus: BF4T Assay for Monocyte Chemoattractant Protein-1 (MCP1) Biomarker Activity (AID 2284259); conditions: primary human bronchial epithelial cells with fibroblasts
In short: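 MCP-1 ELISA readout taken 24 h after dosing in the BF4T system (bronchial epithelial cells plus dermal fibroblasts). Parallel SRB total-protein staining flagged cytotoxicity; DMSO served as baseline, positive fitting direction.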

[13] = read-out: Intercellular Adhesion Molecule 1 (ICAM1), ICAM1 (gene 3383); assay: BSK_BF4T_ICAM1: BioMAP Diversity Plus: BF4T Assay for Intercellular Adhesion Molecule 1 (ICAM1) Biomarker Activity (AID 2284260); conditions: primary human bronchial epithelial cells with fibroblasts
In short: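 ICAM-1 levels measured by ELISA after 24 h chemical treatment of bronchial epithelial cell/dermal fibroblast co-cultures, read against DMSO baseline. Overt cytotoxicity checked in parallel cultures by sulforhodamine B staining.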

CD90, THY1 (gene 7070) = assay: BSK_BF4T_CD90: BioMAP Diversity Plus: BF4T Assay for CD90 Biomarker Activity (AID 2284262); conditions: primary human bronchial epithelial cells with fibroblasts
In short: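 CD90 levels by ELISA after 24 h treatment of human bronchial epithelial cell/dermal fibroblast cultures, analysed versus DMSO. Overt cytotoxicity checked in parallel cultures by sulforhodamine B staining.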

[14] = read-out: Interleukin-8 (IL8), CXCL8 (gene 3576); assay: BSK_BF4T_IL8: BioMAP Diversity Plus: BF4T Assay for Interleukin-8 (IL8) Biomarker Activity (AID 2284263); conditions: primary human bronchial epithelial cells with fibroblasts
In short: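 Human bronchial epithelial cells with dermal fibroblasts co-culture; IL-8 measured by ELISA 24 hours after dosing, fitted vs DMSO. Cytotoxicity tracked in parallel cultures by SRB total-protein staining.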

[15] = read-out: Interleukin-1 alpha (IL1a), IL1A (gene 3552); assay: BSK_BF4T_IL1a: BioMAP Diversity Plus: BF4T Assay for Interleukin-1 alpha (IL1a) Biomarker Activity (AID 2284264); conditions: primary human bronchial epithelial cells with fibroblasts
In short: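 ELISA read-out of IL-1α from bronchial epithelial cell/dermal fibroblast co-cultures 24 h after compound addition. Increases scored against DMSO negative control. Cytotoxicity monitored by sulforhodamine B staining of parallel cultures.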

KRT18 (gene 3875) = assay: BSK_BF4T_Keratin818: BioMAP Diversity Plus: BF4T Assay for Keratin 818 Biomarker Activity (AID 2284266); conditions: primary human bronchial epithelial cells with fibroblasts
In short: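 Keratin 8/18 levels quantified by ELISA after 24 h chemical treatment of bronchial epithelial cell/dermal fibroblast co-cultures, fitted in positive direction relative to DMSO. Parallel SRB staining tracks overt cytotoxicity.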

[16] = read-out: Matrix Metallopeptidase 1 (MMP1), MMP1 (gene 4312); assay: BSK_BF4T_MMP1: BioMAP Diversity Plus: BF4T Assay for Matrix Metallopeptidase 1 (MMP1) Biomarker Activity (AID 2284270); conditions: primary human bronchial epithelial cells with fibroblasts
In short: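 MMP-1 quantified by ELISA in primary human bronchial epithelial/dermal fibroblast co-cultures, 24 hours post-dosing, with DMSO as baseline; parallel sulforhodamine B staining (560 nm) tracks overt cytotoxicity.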

Measured: AC50

CCOC(=O)C=Cc1ccccc1
inactive: [1] | [2] | Decorin, DCN (gene 1634) | [3] | [4] | [5]

CC(C)(C)c1cccc(O)c1
inactive: [1] | [2] | Decorin, DCN (gene 1634) | [3] | [4] | [5]

OCC(F)(OC(F)(F)C(F)(OC(F)(F)C(F)(F)C(F)(F)F)C(F)(F)F)C(F)(F)F (centres undefined)
active: [6] 2.4 µM and 2.03 µM | [7] 5 µM and 4.79 µM | [8] 4.65 µM | [9] 4.96 µM | [12] 4.19 µM | [3] 2.54 µM and 3.33 µM
inactive: [8] | [9] | [10] | [1] | CD69, CD69 (gene 969) | [11] | [12] | [13] | [2] | CD90, THY1 (gene 7070) | [14] | [15] | Decorin, DCN (gene 1634) | KRT18 (gene 3875) | [4] | [5] | [16]

CC(=O)c1ccc(C)cc1
inactive: [6] | [7] | [9]

CC(=O)OC(C)(C)C1CC=C(C)CC1 (centres undefined)
inactive: [1] | [2] | Decorin, DCN (gene 1634) | [3] | [4] | [5]

CCCO[Si](OCCC)(OCCC)OCCC
inactive: [6] | [7] | [9]

CCC(=O)OCC=Cc1ccccc1
inactive: [1] | [2] | Decorin, DCN (gene 1634) | [3] | [4] | [5]

C=C(C)C(=O)OCCC(F)(F)C(F)(F)C(F)(F)C(F)(F)C(F)(F)C(F)(F)C(F)(F)C(F)(F)F
inactive: all assays above

CC(C)Cc1ccc(C(C)C(=O)O)cc1 (centres undefined)
inactive: [1] | [2] | Decorin, DCN (gene 1634) | [3] | [4] | [5]

CCCCCCCCCCCCS
inactive: [2] | [5]
active: [1] 20 µM | Decorin, DCN (gene 1634) 3.97 µM | [3] 20 µM | [4] 5.81 µM

CC=CC(=O)C1=C(C)C=CCC1(C)C
inactive: [1] | [2] | Decorin, DCN (gene 1634) | [3] | [4] | [5]

CC(C)(CO)CO
inactive: [6] | [7] | [9]

O=C(O)C(F)(F)OC(F)(F)C(F)(F)OC(F)(F)C(F)(F)C(F)(F)C(F)(F)F
active: [6] 10.9 µM and 17.6 µM | [9] 42.7 µM | CD69, CD69 (gene 969) 40.3 µM | [11] 5.34 µM and 2.49 µM | [12] 8.8 µM and 220 nM | [14] 1.82 µM and 4.77 µM | [5] 11.9 µM and 8.26 µM
inactive: [7] | [8] | [9] | [10] | [1] | CD69, CD69 (gene 969) | [13] | [2] | CD90, THY1 (gene 7070) | [15] | Decorin, DCN (gene 1634) | KRT18 (gene 3875) | [3] | [4] | [16]

CC1=CC(C)C(C=O)C(C)C1 (centres undefined) (tested in a mixture with another compound)
inactive: [1] | [2] | Decorin, DCN (gene 1634) | [3] | [4] | [5]

NC(=O)c1c(Cl)cccc1Cl
inactive: [2] | Decorin, DCN (gene 1634) | [3] | [4] | [5]
active: [1] 4.48 µM

CC(C)CCCC(C)(C)O
inactive: [6] | [7] | [9]

CC1(C)[C@H](C=C(Cl)Cl)[C@H]1C(=O)OCc1cccc(Oc2ccccc2)c1
inactive: [1] | [2] | Decorin, DCN (gene 1634) | [3] | [4] | [5]

O=C1OC2(c3ccc(O)cc3Oc3cc(O)ccc32)c2ccccc21
inactive: [1] | [2] | Decorin, DCN (gene 1634) | [3] | [4] | [5]

CC(=O)CCC=C(C)CCC=C(C)C
inactive: [2] | Decorin, DCN (gene 1634) | [3] | [4] | [5]
active: [1] 0.016 µM
